According to PubChem BioAssay (Tox21):
Results filed as inconclusive are left out. Unmarked numbers belong to inactive results. Activity calls are given as the source filed them. The call rests on the fitted dose curve; in most records, active means well fitted inhibition curve with a large enough effect in the repeat runs; inconclusive means weak or mixed curves; inactive means no such curve, though single readings can be large or run the other way.

The molecules below were run against Cytochrome P450 2C9 (Homo sapiens) (UniProt P11712) (assay: Cytochrome P450 Family 2 Subfamily C Member 9 (CYP2C9) small molecule antagonists: luciferase reporter qHTS assay (AID 1671198)). Conditions: P450-Glo CYP2C9 enzyme assay, luciferin luminescence; series mostly up to 115 µM; activity change, negative = inhibition: at the top concentration.
Method in brief: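 P450-Glo proluciferin substrate with CYP2C9 enzyme; 10 min RT preincubation, then NADPH regeneration 1 h at 37C; luciferin detection reagent 20 min RT, luminescence in relative luminescence units.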
Further: nearly all actives have a fitted effect of over 50% in size.
On the % scale 0 is the no-effect control and ±100 the full control effect; potency means the concentration at half of the fitted maximal effect.

Chain of Cytochrome P450 2C9 (Homo sapiens) (P11712 whole entry, looked up): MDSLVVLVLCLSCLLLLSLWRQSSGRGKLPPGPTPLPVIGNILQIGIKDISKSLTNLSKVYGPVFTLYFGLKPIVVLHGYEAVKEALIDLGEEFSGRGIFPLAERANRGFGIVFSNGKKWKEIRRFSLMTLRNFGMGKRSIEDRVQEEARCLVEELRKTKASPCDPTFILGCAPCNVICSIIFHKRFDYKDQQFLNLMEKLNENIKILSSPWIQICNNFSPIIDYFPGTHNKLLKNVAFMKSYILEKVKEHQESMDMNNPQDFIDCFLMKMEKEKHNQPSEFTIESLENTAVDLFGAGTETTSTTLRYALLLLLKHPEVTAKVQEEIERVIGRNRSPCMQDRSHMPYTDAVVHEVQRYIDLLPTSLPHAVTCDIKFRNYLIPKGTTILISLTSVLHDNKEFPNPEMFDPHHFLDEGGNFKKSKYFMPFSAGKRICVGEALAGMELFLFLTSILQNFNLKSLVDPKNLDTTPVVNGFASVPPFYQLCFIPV

| SMILES | activity change, negative = inhibition | Potency |
| --- | --- | --- |
| Cc1nc2ccc(Cl)cc2[nH]1 | -14.5% | – |
| CCOC(=O)c1ccc(N(C)C)cc1 | – | 31.7 µM (active) |
| C[Si](C)(C)O[Si](O)(O)O | 5.84% | – |
| CCC(C)SSC(C)CC (stereo not given) | -0.755% | – |
| CC(C)(C)OC=O | -13.1% | – |
| CCNC(=O)C(C)OC(=O)Nc1ccccc1 (stereo not given) | – | 35.6 µM (active) |
| COc1cc2nc(N3CCN(C(=O)C4CCCO4)CC3)nc(N)c2cc1OC (stereo not given) | -9.08% [at 53 µM] | – |
| Cc1cc(=O)oc2cc(O[C@@H]3SC[C@@H](O)[C@H](O)[C@H]3O)ccc12 | -10.6% [at 53 µM] | – |
| COC(=O)N/N=C/c1c[n+]([O-])c2ccccc2[n+]1[O-] | 11.8% [at 53 µM] | – |
| COC(=O)c1cc(Cl)c(NC(C)=O)cc1OC | 2% [at 53 µM] | – |
| CC(=O)Nc1ccc(OCCOCCOc2ccc(NC(C)=O)cc2)cc1 | – | 5.49 µM (active) |
| CC(O)CCCCn1c(=O)c2c(ncn2C)n(C)c1=O (stereo not given) | -2.98% [at 53 µM] | – |
| O=Cc1ccc(C(=O)O)cc1 | -2.31% | – |
| CC(C)(C)c1ccc(C(=O)CCCCl)cc1 | -8.61% [at 53 µM] | – |
| CC(C)(C)C(=O)CC(=O)C(C)(C)C | -8.3% | – |
| C=CC(=O)CC | 2.39% | – |
| CCCCC(O)/C=C(C)/C=C/C=C/C(=O)N1CCCC1=O (stereo not given) | -12.5% [at 53 µM] | – |

| SMILES | activity change, negative = inhibition | Potency |
| --- | --- | --- |
| CCN1CCN(C(=O)N[C@@H](C(=O)N[C@@H]2C(=O)N3[C@@H]2SC(C)(C)[C@H]3C(=O)O)c2ccccc2)C(=O)C1=O | -8.1% [at 53 µM] | – |
| c1coc(Cn2cccc2)c1 | -19.2% | – |
| CCC(C)c1nccnc1OC (stereo not given) | 9.69% | – |
| C=C(C)C(=O)OCCOC1CC2CC1C1C=CCC21 (stereo not given) | – | 42.9 µM (active) |
| Cc1ccc(OC(=O)CC(C)C)cc1 | -9.12% | – |
| O=CN1CCCCC1 | -4.76% | – |
| NS(=O)(=O)c1cc2c(cc1C(F)(F)F)NCNS2(=O)=O | 67.3% [at 53 µM] | – |
| CC(=O)c1ccc(O)c(C(N)=O)c1 | -0.251% [at 53 µM] | – |
| c1cc2ccc3ccc4ccc5cccc6c(c1)c2c3c4c56 | -14.6% [at 4.07 µM] | – |
| O=C(O)/C=C(\CC(=O)O)C(=O)O | -1.25% [at 53 µM] | – |
| Cc1cc(C)c(C)c(C)c1 | 0.291% | – |
| O=C1CC2(CCCC2)CC(=O)N1CCNCC1COc2ccccc2O1 (stereo not given) | -23.9% [at 53 µM] | – |
| CC[C@@]1(c2ccccc2)NC(=O)N(C)C1=O | -3.88% [at 53 µM] | – |
| C[C@@H]1CCC[C@H](C)N1CCCC(O)(c1ccccc1)c1ccccn1 (stereo not given in full) | 10.4% [at 53 µM] | – |
| CN(C)CCC[C@@]1(c2ccc(F)cc2)OCc2cc(C#N)ccc21 | 4.66% [at 53 µM] | – |
| CCOC(=O)[C@H](CCc1ccccc1)N[C@H]1CS[C@H](c2cccs2)CN(CC(=O)O)C1=O | -14.5% [at 53 µM] | – |

Each molecule was assayed against Cytochrome P450 1A2 (Homo sapiens) (UniProt P05177) (assay: Cytochrome P450 Family 1 Subfamily A Member 2 (CYP1A2) small molecule antagonists: luciferase reporter qHTS assay (AID 1671199)). Conditions: P450-Glo CYP1A2 enzyme, luciferin luminescence, 1 h; series mostly up to 115 µM; activity change, negative = inhibition: at the top concentration.
Method in brief: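 Luminescence from luciferin formed by CYP1A2 from a proluciferin substrate, read 20 min after detection reagent. Compound was pre-incubated 10 min with enzyme-substrate, and reaction started with NADPH regeneration solution for 1 h at room temperature; furafylline control.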

Chain of Cytochrome P450 1A2 (Homo sapiens) (P05177 whole entry, looked up): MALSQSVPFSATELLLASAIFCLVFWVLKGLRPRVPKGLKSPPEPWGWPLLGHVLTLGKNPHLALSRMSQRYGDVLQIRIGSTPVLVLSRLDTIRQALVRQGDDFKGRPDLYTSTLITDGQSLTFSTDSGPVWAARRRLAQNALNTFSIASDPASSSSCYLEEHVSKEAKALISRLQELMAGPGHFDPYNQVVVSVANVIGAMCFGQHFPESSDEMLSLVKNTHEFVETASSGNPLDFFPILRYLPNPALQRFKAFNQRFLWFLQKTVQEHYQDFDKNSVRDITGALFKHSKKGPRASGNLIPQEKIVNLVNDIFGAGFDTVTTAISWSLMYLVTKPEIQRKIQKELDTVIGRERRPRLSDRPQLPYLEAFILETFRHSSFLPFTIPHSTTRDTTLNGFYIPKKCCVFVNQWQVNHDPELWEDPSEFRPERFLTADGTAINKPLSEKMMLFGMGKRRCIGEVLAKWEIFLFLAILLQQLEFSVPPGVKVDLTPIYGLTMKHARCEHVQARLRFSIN

| SMILES | Potency | activity change, negative = inhibition |
| --- | --- | --- |
| Cc1nc2ccc(Cl)cc2[nH]1 | 2.82 µM (active) | – |
| CCOC(=O)c1ccc(N(C)C)cc1 | 5.03 µM (active) | – |
| C[Si](C)(C)O[Si](O)(O)O | – | -18.2% |
| CCNC(=O)C(C)OC(=O)Nc1ccccc1 (stereo not given) | 35.6 µM (active) | – |
| COc1cc2nc(N3CCN(C(=O)C4CCCO4)CC3)nc(N)c2cc1OC (stereo not given) | – | -15.7% [at 53 µM] |
| Cc1cc(=O)oc2cc(O[C@@H]3SC[C@@H](O)[C@H](O)[C@H]3O)ccc12 | – | -7.78% [at 53 µM] |
| COC(=O)N/N=C/c1c[n+]([O-])c2ccccc2[n+]1[O-] | – | -0.825% [at 53 µM] |
| COC(=O)c1cc(Cl)c(NC(C)=O)cc1OC | 2.45 µM (active) | – |
| CC(=O)Nc1ccc(OCCOCCOc2ccc(NC(C)=O)cc2)cc1 | – | -15.6% [at 53 µM] |
| O=Cc1ccc(C(=O)O)cc1 | – | -18.1% |
| O=S(=O)(O)c1cc(I)c(O)c2ncccc12 | – | -3.64% [at 53 µM] |
| CC(C)(C)c1ccc(C(=O)CCCCl)cc1 | 12.3 µM (active) | – |
